Gal4-VP16 FLuc – VP16 counterscreen qHTS for inhibitors of ROR gamma transcriptional activity. Drosophila S2 Gal4-VP16 UAS-luciferase, luminescence, 20 h. AID 2546, 2010. 310,000 tested, 3.5% active. Potency, µM (series often up to 53.6 µM), inactives show at the highest dose activity, negative = inhibition, most hits filed as inhibitors;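 note: Gal4-VP16 expression switched on by copper sulfate through the metallothionein promoter; potency is the fitted concentration of half-maximal effect; % is set by controls: 0 for no effect and ±100 for the full control effect; nearly all actives have a fitted effect of over 50% in size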
ERG Ets-DNA blk – qHTS for Small Molecule Inhibitors of the ERG Ets/DNA interaction | Transcriptional regulator ERG (Homo sapiens), P11308 | fluorescence polarization, His-ERG Ets domain / labelled DNA | Potency, µM (highest dose often 76.9 µM), inactives show top-dose FP activity, negative = inhibition, actives largely listed as inhibitors | 370,000 tested, 0.028% active; active = well fitted inhibition curve with a large enough effect in the polarisation, with a control signal flat; inconclusive = small, poorly fitted or top-dose-only effect, or effect the other way, or a change in a side signal; inactive = no such curve, though single readings can be large or run the other way; the % refers to the polarisation;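 note: polarization taken with two DNA probes labelled with fluorescein and Texas red; potency is the fitted concentration of half-maximal effect; % of control where 0% means no effect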
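His-tagged ERG Ets domain (1 uM in the protein solution; 300mM KCl, 50mM Tris-HCl, 1mM EDTA, 1mM DTT, pH 7.5) received compound, then a probe mix of 5 nM fluorescein-DNA and 100nM Texas-615-DNA. Fluorescence polarization was read for both dyes.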
a7 integrin act – qHTS for Activators of Integrin-Mediated Alleviation for Muscular Dystrophy. alpha7betagal myoblasts, beta-gal FDG fluorescence, 48 h. 350,000 tested, 0.064% active. AID 624291, 2012. Potency, µM (series often up to 38.3 µM), inactives show top-dose activation, actives largely listed as activators;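 note: potency is the fitted concentration of half-maximal effect; 100% = response of the positive control SU9516; nearly all actives have a fitted effect of over 60% in size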
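alpha7betagal+/- myoblasts (passage 13, 250/well) treated 48 h at 37C with compounds at 1:260 dilution of DMSO stock. Lysed, then beta-galactosidase activity read as FDG fluorescence (ex 480/em 540) after 30 min, with pre-read for autofluorescence.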
Giardia killer – Small Molecules that selectively kill Giardia lamblia: qHTS. Giardia lamblia trophozoite viability. activity change, % at 7.66 µM, hits read low. 340,000 tested, 0.15% active. AID 540267, 2011; in the data active = activity change below about -80%; inconclusive = between about -30% and that limit;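 note: parasites exposed to compound for two days anaerobically before the ATP read; % is set by controls: 0 for no effect and ±100 for the full control effect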
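Trophozoite viability was measured as ATP-dependent luminescence, read 15-30 min after reagent addition. Before that, parasites at 100 cells/well were exposed to compounds for 48 h, anaerobically, at 37 deg C.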
RORg inh – qHTS for inhibitors of ROR gamma transcriptional activity. Nuclear receptor ROR-gamma (Mus musculus), P51450. Potency, µM (series often up to 53.6 µM), for inactives: at the highest dose activity change, negative = inhibition, usual class: inhibitors. Drosophila S2 Gal4-RORgamma UAS-luciferase reporter, 20 h. AID 2551, 2010. 310,000 tested, 5.4% active; note: potency is the fitted concentration of half-maximal effect; % is set by controls: 0 for no effect and ±100 for the full control effect; nearly all actives have a fitted effect of over 60% in size
Target sequence (P51450 whole entry, looked up, the tested form may be a part): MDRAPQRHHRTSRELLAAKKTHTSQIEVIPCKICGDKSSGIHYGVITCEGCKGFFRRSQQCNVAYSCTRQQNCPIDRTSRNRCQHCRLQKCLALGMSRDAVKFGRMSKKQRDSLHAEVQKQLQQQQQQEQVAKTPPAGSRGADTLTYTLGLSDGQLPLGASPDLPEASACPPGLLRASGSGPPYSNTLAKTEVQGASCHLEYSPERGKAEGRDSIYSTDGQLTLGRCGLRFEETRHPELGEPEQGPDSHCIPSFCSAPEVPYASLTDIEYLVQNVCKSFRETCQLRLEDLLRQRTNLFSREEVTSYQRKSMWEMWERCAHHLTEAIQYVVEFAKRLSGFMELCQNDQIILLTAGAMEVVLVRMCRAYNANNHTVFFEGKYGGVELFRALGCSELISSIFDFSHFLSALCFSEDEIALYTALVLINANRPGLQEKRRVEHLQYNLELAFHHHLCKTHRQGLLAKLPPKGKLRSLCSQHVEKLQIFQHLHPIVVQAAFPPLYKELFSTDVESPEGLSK
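A Gal4/UAS one-hybrid system in insect cells: metallothionein-promoter Gal4–ROR gamma fusion plus Photinus luciferase reporter. Copper sulfate 700 uM final, 20 hr ambient incubation, luminescent detection after 10 min with reagent.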
Active calls of the source: *; ? = inconclusive; . = no result given; [ ] = remark or other dose. The entries come from a sample that favours hits as a whole. Unless noted, calls come from the whole dose curve; as a rule, active = well fitted curve in the direction sought with a large enough effect; inconclusive = small, poorly fitted or top-dose-only effect, or another doubt; inactive = no such curve, though single readings can be large; an effect the other way counts as inactive or inconclusive.

SMILES	Gal4-VP16 FLuc	ERG Ets-DNA blk	a7 integrin act	Giardia killer	RORg inh
CCOC(=O)c1cc(S(=O)(=O)N2CCN(c3ccc(C(C)=O)cc3)CC2)[nH]n1	.	0.2%	.	.	.
Cc1c(Cl)cccc1NC(CC(=O)c1ccccc1)C(=O)O (centres undefined)	6.31µM*	-5.1%	-27.5%	-2.4	7.94µM*
CCOc1ccccc1NC(=S)N1CCN(c2nc(-c3cccc(OC)c3)cs2)CC1	7.94µM*	2.0%	10.2%	32.3	3.98µM*
CCCNS(=O)(=O)c1cccc(C(=O)NC2CCCc3ccccc32)c1 (centres undefined)	-0.5%	-3.1%	11.7%	-4.3	0.3%
Cc1ccc(-n2c(-c3ccc(Br)cc3)c[n+]3c2CCc2ccc4cccnc4c2-3)cc1	1.41µM*	6.7%	-64.1%	4.1	7.08µM*
Cc1cccc(NC(=S)N(Cc2ccco2)C(C)c2cccs2)c1 (centres undefined)	?	23.2%	?	-7.3	14.1µM*
Cc1ccc(C(C)NC(=O)C2CCCC2)c(C)c1 (centres undefined)	-9.8%	-3.8%	-15.2%	9.8	7.5%
O=C(CSc1ccccn1)N/N=C/C=C/c1ccccc1	15.8µM*	5.2%	10.0%	-13.9	?
Cc1cc(C)n(-c2nc(NCC3CCCO3)c3c4c(sc3n2)COC(C)(C)C4)n1 (centres undefined)	3.16µM*	3.3%	19.1%	5.9	2.82µM*
O=C(c1cc(C(F)(F)F)cc(C(F)(F)F)c1)N1CCC2(CC1)CN(c1ncccn1)C2	2.7%	.	.	.	23.8%
CS(=O)(=O)c1cccc(C(=O)Nc2nnc(C3=COCCO3)o2)c1	.	18.7%	25.2%	17.6	.
CCc1cccc(C)c1NC(=S)NCC1CCN(c2ccc(OC)cc2)C1 (centres undefined)	7.08µM*	7.9%	0.7%	27.0	6.31µM*
CCOC(=O)/C(C(N)=NCCCO)=C(/O)c1ccccc1	2.4%	-7.9%	-16.7%	-2.6	-0.3%
Cn1c(N)c(C(=O)COC(=O)C2Cc3ccccc3CN2S(C)(=O)=O)c(=O)n(C)c1=O (centres undefined)	.	.	-12.7%	.	.
CC1=C2[C@@H]([C@H](C)CC[C@H]2/C=C(\C)C(=O)O)[C@H](O)C1	10.1%	.	.	.	18.1%
COc1cc(/C=N/Nc2nncc3ccccc23)cc(OC)c1OC	11.2µM*	-19.0%	-2.6%	-9.5	?
O=S(=O)(/N=S1\CC=CCN1S(=O)(=O)c1ccccc1)c1ccccc1 (centres undefined)	.	-0.4%	-17.4%	-9.6	.
Cc1csc(/C(=N\O)c2csc(C)n2)n1	4.47µM*	.	-16.3%	-5.0	2.82µM*
CC1=NN(C(=O)c2ccoc2C)C(O)(C(F)(F)F)C1 (centres undefined)	10µM*	13.0%	3.4%	-9.0	3.55µM*
O=C(O)c1cc(-c2ccc(/C=C3\NC(=O)N(c4ccccc4)C3=O)o2)ccc1Cl	-7.8%	15.5%	6.2%	-9.5	1.4%
Cc1[nH]n2c(=O)cc(-c3ccc(Cl)cc3)nc2c1-c1ccccc1	.	1.7%	.	.	.
COc1ccc(/C=C/C(=O)Nc2ccccc2C(=O)N2CCCC2)cc1	0.8%	5.6%	19.7%	2.7	0.7%
COc1cc(NC(=O)O[C@@H]2C(=O)c3cc(Br)ccc3O[C@H]2c2ccc3c(c2)OCO3)cc(OC)c1OC	-2.6%	.	.	.	-8.9%
CSc1ccc(CCNC(=O)Cn2ncc3c(=O)oc4ccc(C)cc4c32)cc1	.	-6.6%	.	.	.
O=C(O)CCC(=O)Nc1nnc(C(F)(F)F)s1	-5.6%	-1.8%	-12.0%	-17.1	-16.0%
SMILES	Gal4-VP16 FLuc	ERG Ets-DNA blk	a7 integrin act	Giardia killer	RORg inh
O=C(O)c1cccc(COc2ccccc2Cl)c1	1.12µM*	-11.2%	12.6%	-4.6	23.5%
COCCCn1c(-c2ccccc2Cl)n[nH]c1=S	?	1.6%	16.4%	-9.7	15.8µM*
COC(=O)c1ccc(NC(=S)Nc2ccc(O)cc2)cc1	2.7%	8.7%	-13.4%	2.9	-12.8%
O=C(COCC(=O)Nc1cccc(C(F)(F)F)c1)Nc1cccc(C(F)(F)F)c1	?	-10.3%	-52.9%	-6.9	22.4µM*
O=C(CSc1nnc(CCc2ccccc2)n1-c1ccc(Cl)cc1)c1ccccc1	?	15.0%	18.5%	-12.8	11.2µM*
CCCOc1ccc(C(=O)NC(=S)NCc2cccnc2)cc1	12.6µM*	-2.6%	-12.8%	-15.4	?
Brc1ccc(-c2ccc(/C=N/Nc3nc4ccccc4[nH]3)o2)cc1	5.01µM*	-19.7%	?	?	4.47µM*
O=C(NCc1ccc2c(c1)CCN2C(=O)c1ccncc1)c1cccc(Cl)c1	.	1.5%	.	.	.
COc1cc(C2NC(=S)NC3=C2CCc2ccccc23)cc(OC)c1OC (centres undefined)	10µM*	1.4%	-10.8%	4.0	5.62µM*
CCOC(=O)c1cccc(NC(=O)CCc2nc(-c3ccc(C)cc3)no2)c1	-28.6%	-5.4%	8.3%	3.8	3.16µM*
COc1ccc(-c2nnc(-c3ccc(C)cc3)o2)cc1	?	1.7%	1.3%	-7.3	?
CN1CCN(C(=O)c2ccc3c(=O)n(Cc4ccco4)c(=S)[nH]c3c2)CC1	-2.6%	1.8%	1.9%	-3.5	-6.5%
CC(C)c1cnc2c(c1SCC(=O)Nc1ccc(OC(F)(F)F)cc1)c(=O)n(C)c(=O)n2C	.	3.4%	.	.	.
C/C(=N\NC(=O)c1ccccc1O)C1C(=O)c2ccccc2C1=O	3.16µM*	-5.9%	0.7%	11.6	3.55µM*
Cc1cccc(OCCCC(=O)Nc2ccc(S(=O)(=O)Nc3nccs3)cc2)c1C	6.3%	7.9%	16.6%	-2.8	?
O=C(O)c1ccccc1/C=N/NC(=S)NCc1ccccc1	17.9%	-18.4%	30.6%	6.6	-14.8%
CC(/C=C1\SC(=S)N(CCCC(=O)Nc2ccc(C(=O)O)cc2)C1=O)=C\c1ccccc1	-22.1%	60.2%	2.5%	2.7	-4.2%
CCOC(=O)N1CCN(C(=O)c2ccc3c(=O)n(CCc4ccccc4)c(=S)[nH]c3c2)CC1	0.1%	-0.1%	9.7%	-2.9	7.08µM*
Cc1ccc(Nc2nc(CSc3nnc(-c4cccnc4)n3-c3ccccc3C)cs2)cc1	?	-3.2%	-10.9%	0.4	5.01µM*
COc1ccccc1N1CCN(C(c2ccc(Cl)cc2)c2nnnn2C(C)(C)C)CC1 (centres undefined)	22.4µM*	-8.5%	-22.1%	20.8	-123.1%
CC(/C=C1\SC(=O)N(CCCC(=O)O)C1=O)=C\c1ccccc1	0.316µM*	-14.8%	-22.9%	-2.3	0.1µM*
CCc1ccc(C(=O)c2cn(CC(=O)NCCc3ccc(OC)c(OC)c3)c3nc(C)ccc3c2=O)cc1	.	12.1%	.	.	.
COc1ccccc1CNC(=O)c1nnn(CC(=O)Nc2c(C)cccc2C)c1N	.	-1.1%	.	.	.
O=C(CNC(=O)c1ccccc1Br)N/N=C/c1cc(Br)ccc1O	5.01µM*	2.6%	-17.9%	?	2.24µM*
O=C(Nc1c(Cl)cc([N+](=O)[O-])cc1Cl)c1cc(Cl)ccc1O	.	.	.	-15.6	.
C(=N\Nc1nc(Nc2ccccc2)nc(N2CCCCC2)n1)/c1ccco1	12.6µM*	.	.	.	2.24µM*
